Test results taken from PubChem BioAssay AID1645857 (Buhrlage Lab, Dana-Farber Cancer Institute and Novartis …, 2021).
The campaign covered roughly 47,000 compounds. About 1,400 (3%) were called active. Rule as the data show it: active = inhibition above about 30%; inactive = the rest. Shown is part of a subset that was picked to be rich in actives.

What follows are compounds tested against Ubiquitin carboxyl-terminal hydrolase 28 (Homo sapiens) (UniProt Q96RU2) (assay: blocks human USP28 ubiquitin-rhodamine cleavage (AID 1645857)). Details: purified USP28, Ub-rhodamine cleavage fluorescence, 30 min; at 25 µM; active compounds read high.
Ubiquitin carboxyl-terminal hydrolase 28 (Homo sapiens), sequence (Q96RU2 whole entry, looked up): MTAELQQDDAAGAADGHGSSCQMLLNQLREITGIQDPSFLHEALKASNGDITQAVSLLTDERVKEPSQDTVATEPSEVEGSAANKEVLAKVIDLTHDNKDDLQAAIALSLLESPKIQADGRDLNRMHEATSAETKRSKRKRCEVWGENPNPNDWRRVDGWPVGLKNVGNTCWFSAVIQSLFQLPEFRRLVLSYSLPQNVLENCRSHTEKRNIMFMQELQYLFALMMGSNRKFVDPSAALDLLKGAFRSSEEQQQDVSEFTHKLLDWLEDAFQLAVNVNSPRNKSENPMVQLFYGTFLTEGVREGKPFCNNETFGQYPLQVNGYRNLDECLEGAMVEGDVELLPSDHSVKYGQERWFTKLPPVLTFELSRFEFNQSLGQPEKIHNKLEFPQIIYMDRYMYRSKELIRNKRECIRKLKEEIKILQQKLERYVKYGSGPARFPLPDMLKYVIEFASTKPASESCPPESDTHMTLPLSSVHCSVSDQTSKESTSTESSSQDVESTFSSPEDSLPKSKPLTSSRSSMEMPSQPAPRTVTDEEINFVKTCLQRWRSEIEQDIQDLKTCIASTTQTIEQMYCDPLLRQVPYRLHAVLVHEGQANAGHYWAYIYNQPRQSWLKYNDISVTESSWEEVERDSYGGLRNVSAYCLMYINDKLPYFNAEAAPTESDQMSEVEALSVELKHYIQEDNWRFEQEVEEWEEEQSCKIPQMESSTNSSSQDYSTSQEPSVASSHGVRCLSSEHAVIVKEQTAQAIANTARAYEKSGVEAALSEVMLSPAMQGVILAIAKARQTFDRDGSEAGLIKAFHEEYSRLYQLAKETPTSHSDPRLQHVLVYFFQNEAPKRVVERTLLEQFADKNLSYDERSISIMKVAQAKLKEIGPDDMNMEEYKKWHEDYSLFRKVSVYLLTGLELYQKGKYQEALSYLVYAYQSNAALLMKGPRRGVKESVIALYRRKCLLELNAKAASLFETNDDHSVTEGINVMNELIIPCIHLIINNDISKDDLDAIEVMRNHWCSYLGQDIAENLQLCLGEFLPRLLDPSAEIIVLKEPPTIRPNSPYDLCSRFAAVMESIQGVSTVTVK

inhibition, active:
CCC(Cc1ccccc1)NS(=O)(=O)c1ccc2c(c1)NC(=O)CS2 (configuration not stated) 37.3%
CC(=O)Nc1cccnc1-c1ccc(C(=O)Nc2ccc(C)c(C)c2)cc1 37.1%
CCOc1ccccc1NC(=O)Nc1cc(-c2nc3ccccc3o2)ccc1OC 30.8%
COC(=O)c1ccc(C2Oc3ccccc3CN2c2ccccc2Cl)cc1 (configuration not stated) 34.3%
C#CCOc1ccc2ccccc2c1CN1CCc2ccccc2C1 39.7%
Cn1cc(CCNC(=O)c2cc3ccccc3[nH]2)c2cccnc21 63.9%
CCCCc1nc2sc3c(SCC(=O)NCc4ccccc4)ncnc3c2c2c1CCC2 54.5%
CC(C)(C)C(=O)Nc1ccc(SCc2nnc(-c3ccccc3)o2)cc1 64%
O=C(NCCc1ccccc1)c1ccc2c(=O)n(Cc3ccco3)c(=O)n(Cc3cccc([N+](=O)[O-])c3)c2c1 73.4%
CC(C)CN1C[C@@]23CN(C(=O)NCCc4ccc(F)cc4)C[C@@H](C[C@@H]2S1(=O)=O)O3 32.3%
N#Cc1cccc(CSc2ncnc(N)n2)c1 39.9%
COc1ccc(CNC(=O)c2[nH]nc3c2CCc2ccccc2-3)cc1 30.6%
Cc1ccc(NC(=O)C2CCN(S(=O)(=O)c3cnc[nH]3)CC2)cc1Cl 39%
Oc1cccc2nc3c(O)cccc3nc12 61.8%

inhibition, inactive:
Cc1ccc(Cl)cc1NC(=O)N1CCc2nc(N3CCCCC3)ncc2C1 -54.3%
O[C@@H]1C[C@H]2CN(Cc3ccc(F)cc3)[C@H](Cc3ccccc3)CN2C1 2.96%
COc1ccccc1NC(=O)N1CCN(Cc2nc3ccccc3o2)CC1 -5.25%
Cc1ccnc(Nc2nc(-c3ccccc3)c3cc(Cl)ccc3n2)n1 12.6%
CSc1ccccc1NC(=O)c1ccc(N2CCCC2)nn1 3.05%
Cc1c(C(=O)NC2CCCCC2)oc2ccccc12 3.81%
Cc1cc(NC(=O)COC(=O)c2cccc(C)c2O)ccc1Br 5.74%
O=C(N[C@H]1C[C@@H]2C[C@H]1N(C(=O)c1ccc3c(c1)OCO3)C2)c1ccccc1 -126%
O=C(Nc1ccc2c(c1)OCO2)N1CCCCCC1 -1.57%
NS(=O)(=O)c1ccc(CNc2nc(CN3CCCCC3)nc3sc4c(c23)CCC4)cc1 -16.9%
CC1(C)CC(=O)C2=C(C1)Nc1ccccc1NC2c1ccccc1O (configuration not stated) 4.62%
CC1CCC/C=C/C=C/C(=O)CC(O)C/C=C\C=C\C(O)C/C=C/C=C\C(=O)O1 (configuration not stated) 2.22%
N#Cc1ccc(C(=O)N2CCC(c3nc(-c4ccccc4)no3)CC2)cc1 3.9%
COC(=O)c1cccnc1-n1c(=O)c2cccnc2n(CC(=O)Nc2ccc(C)c(F)c2)c1=O -12.4%
Cc1ccc(CCNCc2c(C(=O)O)n(C)c3ccccc23)cc1 -5.83%
Cc1noc(-c2cccn(Cc3cc(F)ccc3F)c2=O)n1 29%
COc1ccc(C(=O)N2CCCN(c3ncccc3-c3nc(C)no3)CC2)cc1 5.18%
Cc1oc(-c2cccc(Cl)c2)nc1Cn1c(=O)n(C(C)C)c(=O)c2ccccc21 -19%
COc1ccc(CCNC(=O)CCCn2c(=O)c3ccccc3n(CC(=O)OCc3ccccc3)c2=O)cc1OC 26.2%
CS(=O)(=O)N1CCC2(CC1)CN(C(=O)c1ccc3[nH]ccc3c1)Cc1ccccc1O2 7.47%
COc1ccc(NC(=O)c2sc(N3CCOCC3)nc2-c2ccccc2)c(OC)c1 15.1%
Cc1ccc(CC(=O)Nc2nnc(C3CC(=O)N(c4ccc(C)c(C)c4)C3)s2)cc1 (configuration not stated) 13.1%
N#Cc1ccc(C(=O)N2CCN(c3cc(-c4ccccc4)[nH]n3)CC2)cc1 -11%
O=C(Cc1nnc2c(-c3nc(C4CC4)no3)cccn12)Nc1ccccc1 11%
CC(C)=CCc1cc(O)ccc1O -0.0939%
COc1ccc(C(=O)N2CCc3cc4ccccc4nc32)cc1OC -5.16%
C#CCOc1ccc(CN2CCc3nc(-c4cccnc4)[nH]c(=O)c3C2)cc1OC -1.43%
Cc1ccc(C(=O)Nc2cccc3c2CCCC3)cc1C 1.01%
Fc1ccc(CN=C2C(c3ccc4c(c3)OCCO4)=Nc3ncnn32)cc1 9.04%
O=C(CCc1csc(NC(=O)c2ccc(=O)[nH]c2)n1)NCCc1c[nH]c2ccccc12 -13.5%
CCOc1ccc2[nH]c3c(=O)n(Cc4cccnc4)cnc3c2c1 13.7%
Cc1cccc(NC(=O)Nc2ccc3c(c2)N(S(=O)(=O)c2ccccc2)CC3)c1C -0.657%
COc1ccc(N(Cc2cc(=O)[nH]c3ccccc23)C(=O)c2ccc(Cl)cc2)cc1 9.24%
COc1ccc(CNC(=O)[C@H](CCSC)NC(=O)[C@@H]2Cc3c([nH]c4ccccc34)C3c4ccccc4C(=O)N32)cc1 (some centres not stated) -15%
O=C(CSc1nnc(-c2ccc3c(c2)OCO3)n1-c1ccccc1)OCC(=O)c1ccccc1 14.9%
Cc1cc(C)c(-c2nnc(NC(=O)c3ccc(-c4ccccc4)cc3)s2)c(C)c1 -5.98%
COc1ccc(-c2nc(-c3nnn(Cc4cccc(F)c4)c3C)no2)cc1 19.7%
CC1CCN(c2nc(F)c3c(c2F)S(=O)(=O)CCN3Cc2cccnc2)CC1 -20.5%
O=C1COC2(CCN(c3ncccn3)CC2)CN1Cc1cccc(F)c1 -14.6%
Cn1nc(C2CCN(Cc3ccc4c(c3)CC(C)(C)O4)CC2)c2nccnc21 -6.5%
Cc1ccc(S(=O)(=O)NCC(c2ccc3c(c2)CCN3C)N2CCCC2)c(C)c1 (configuration not stated) -0.036%
COc1cc(N2CC[C@@H]3[C@@H](CO[C@H]3CNC(=O)C3CC3)C2)ncn1 5.25%
CC1(C(=O)NC2CCCCCC2)Cn2c(nc3ccccc32)C(=O)N1CCc1ccccc1 (configuration not stated) -1.29%
CN(C)c1cccc(NC(=O)N2CC[C@@H]3[C@H]2C(=O)N(C)[C@@H](Cc2ccccc2)C(=O)N3C)c1 -0.0135%
CN1CCN(c2ncc3c(=O)n(CC4CCCO4)ccc3n2)CC1 (configuration not stated) -10.1%
O=C(CCN1C(=O)c2cccnc2Sc2ccccc21)Nc1cc(F)ccc1F 11%
O=C(c1ccc(N2CCCC2)nn1)N1CCN(c2ccccn2)CC1 2.13%
COc1cccc(C2C(C(=O)Nc3ccccc3C)=C(C)Nc3ncnn32)c1OCc1ccccc1 (configuration not stated) 2.46%
CC1CCc2c(cnc3c(C(=O)NCc4cccnc4)cnn23)C1 (configuration not stated) -1.11%
O=C(Cn1cnc2ccccc21)N1CCCc2ccccc21 15.3%
Cc1ccc(NC(=O)NCc2nnnn2-c2ccccc2)cc1C 5.32%
Nn1c(SCC(=O)Nc2ccccc2F)nnc1-c1n[nH]c2c1CCC2 -7.92%
Cc1cccc(-c2nnc(-c3cccc(S(=O)(=O)N4CCCC4)c3)o2)c1 4.29%
Cc1[nH]c(C(=O)N2CCCC(C(=O)NCc3cccnc3)C2)c(C)c1C (configuration not stated) -6.57%
Cc1cccc(C)c1NC(=O)c1nnn(-c2ccc3noc(-c4ccccc4)c3c2)c1C 8.24%
CC(C)(C)C(=O)OCc1noc(-c2ccccc2)n1 7.9%
Cc1cc(=O)[nH]c(C2CN(C(=O)c3cccc4c3OCCO4)CCO2)n1 (configuration not stated) -1.67%
O=S(=O)(Nc1ccc(Cc2ccncc2)cc1)c1ccc2c(c1)OCCO2 9.83%
